Data reported in PubChem BioAssay AID1851 (National Center for Advancing Translational Sciences (NCATS), 2009).
Where “and” joins values, the source holds several entries; their conditions need not be identical. Identical values can stand only once. About 2,600 (16%) of roughly 16,000 compounds were called active. Roughly 20% stayed inconclusive and do not appear here. Calls follow the shape of the dose curve; as a rule, active = well fitted curve in the direction sought with a large enough effect; inconclusive = small, poorly fitted or top-dose-only effect, or effect the other way; inactive = no such curve, though single readings can be large or run the other way. For the sample, actives were picked, then their nearest neighbours and some compounds at random. Where a structure was tested more than once in an assay, its records may differ in their call.

target: Cytochrome P450 2D6 (Homo sapiens) (UniProt P10635); assay: Cytochrome panel assay with activity outcomes; conditions: recombinant CYP, pro-luciferin dealkylation, luminescence, p450-cyp2d6; series mostly up to 57.1 µM; activity, negative = inhibition: at the top concentration
% is scaled to controls: 0 for no effect and ±100 for the full control effect.

Sequence of Cytochrome P450 2D6 (Homo sapiens) (P10635 whole entry, looked up): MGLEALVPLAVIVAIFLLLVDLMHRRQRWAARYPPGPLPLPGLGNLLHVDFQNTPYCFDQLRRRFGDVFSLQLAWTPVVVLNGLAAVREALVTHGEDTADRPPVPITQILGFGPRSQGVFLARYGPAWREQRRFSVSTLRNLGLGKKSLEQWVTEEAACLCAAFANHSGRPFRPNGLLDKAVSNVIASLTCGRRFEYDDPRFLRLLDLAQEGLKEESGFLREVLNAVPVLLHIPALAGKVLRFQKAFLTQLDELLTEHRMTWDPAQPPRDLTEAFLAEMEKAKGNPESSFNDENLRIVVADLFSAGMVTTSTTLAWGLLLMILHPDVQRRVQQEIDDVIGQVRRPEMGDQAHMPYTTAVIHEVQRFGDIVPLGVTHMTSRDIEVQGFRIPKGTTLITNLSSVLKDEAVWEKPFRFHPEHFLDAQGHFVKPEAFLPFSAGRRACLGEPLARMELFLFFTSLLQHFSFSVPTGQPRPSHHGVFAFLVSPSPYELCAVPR

Compound	AC50	activity, negative = inhibition
CC[C@H](CO)NC(=O)[C@@H]1C=C2c3cccc4c3c(cn4C)C[C@@H]2N(C)C1	39.8 µM (active)	–
c1ccc(CCN2CCCCCC2)nc1	–	-18.4% [at 11.4 µM] (inactive)
c1ccc2sc(C3(N4CCCCC4)CCCCC3)cc2c1	12.6 µM (active) and 3.16 µM (active)	–
COc1cc2c(cc1OC)[C@@]13CCN4CC5=CCO[C@H](CC(=O)O)[C@@H]([C@H]1N2)[C@H]5C[C@H]43	–	-8.05% [at 11.4 µM] (inactive)
OCc1cnc[nH]1	–	-1.75% (inactive)
NCCc1c[nH]c2ccc(O)cc12	–	-15.6% (inactive)
CC(=Nc1c(C)n(C)n(-c2ccccc2)c1=O)c1c(O)n(Cc2ccccc2)c(=O)[nH]c1=O	–	-3.59% (inactive)
O=C(O)CC[N+](=O)[O-]	–	7.9% (inactive)
Cc1cc(Cc2cc(C)c(N)cc2N)c(N)cc1N	–	-18.6% [at 11.4 µM] (inactive)
CCOC(=O)c1c(NC(=O)C(c2ccccc2)c2ccccc2)sc2c1C1CCN2CC1	–	6.8% (inactive)
OC1(c2ccc(Cl)cc2)CCN(Cc2c[nH]c3ccccc23)CC1	0.316 µM (active)	–
COc1ccc(C(=O)NC2CC3CCCC(C2)N3CC(C)C)cc1OC (configuration not stated)	4.47 µM (active)	–
CCN1C[C@]2(COC)CC[C@H](O)[C@@]34[C@@H]5C[C@H]6[C@@H](OC)[C@H]5[C@](O)(C[C@@H]6OC)[C@@](O)([C@@H](OC)[C@H]23)[C@@H]14	–	11.1% [at 25.6 µM] (inactive)
CS(=O)(=O)O[C@H]1CN2CCC1CC2	–	2.87% [at 11.4 µM] (inactive)
C[C@@H]1O[C@@H](O[C@H]2C[C@@H](O)[C@@]3(CO)[C@H]4[C@H](O)C[C@]5(C)[C@@H](C6=CC(=O)OC6)CC[C@]5(O)[C@H]4CC[C@@]3(O)C2)[C@@H](O)[C@H](O)[C@H]1O	–	-4.25% [at 11.4 µM] (inactive)
CC[C@H](C)C(=O)O[C@@H]1[C@H](O)[C@@H]2[C@H](CN3C[C@@H](C)CC[C@@H]3[C@@]2(C)O)[C@@H]2C[C@@]34O[C@@]5(O)[C@@H](OC(=O)[C@](C)(O)CC)CC[C@@]3(C)[C@H]5[C@H](OC(C)=O)[C@@H](OC(C)=O)[C@H]4[C@]12O	–	9.64% [at 25.6 µM] (inactive)
C/C(O)=C(/C#N)C(=O)Nc1cc(Br)ccc1Br	–	2.34% (inactive)
CN(C)CCCc1c[nH]c2ccccc12	–	-8.71% [at 11.4 µM] (inactive)
CN(C)CCC(=O)[C@@]1(O)CC[C@H]2[C@H]3CC=C4C[C@@H](O)CC[C@]4(C)[C@H]3CC[C@]21C	–	-9.11% [at 11.4 µM] (inactive)
C[C@]12N[C@@H](Cc3ccccc31)c1ccccc12	inactive and 79.4 nM (active) and 5.01 µM (active)	–
C[N+]1(C)CCN(c2ccccc2)CC1	–	-13.7% (inactive)
c1ccc2c(c1)OC[C@@H](C1=NCCN1)O2	0.631 µM (active)	–
C[C@@H](C(=O)OC1C[C@H]2CC[C@@H](C1)N2C)c1ccc(Br)cc1 (some centres not stated)	3.98 µM (active)	–
CC(=O)O[C@H]1CC[C@@]2(C)[C@@H](CC[C@H]3[C@H]2CC(=O)[C@@]2(C)[C@@H]3C[C@H]3CC(C)=CC(=O)[C@H]32)C1	–	2.72% [at 11.4 µM] (inactive)
C[N+](C)(C)CCCCCC[N+](C)(C)C	–	-2.19% (inactive)
Clc1ccc([C@@H](OCCN2CCCCC2)c2ccccc2)cc1	0.0158 µM (active)	–

Compound	AC50	activity, negative = inhibition
CC(O)(CS(=O)(=O)c1ccccc1)C(=O)Nc1cccc(C(F)(F)F)c1 (configuration not stated)	–	-1.04% (inactive)
Cc1ccc(C2(c3ccc(C)c(O)c3C)CCN(C)CC2)c(C)c1O	–	-18.9% [at 11.4 µM] (inactive)
c1ccc(C2CC2)c(OCC2=NCCN2)c1	25.1 µM (active) and 5.01 µM (active)	–
C[C@@H]1[C@@H](C)N1C[C@H](O)Cn1ccnc1[N+](=O)[O-] (some centres not stated)	–	4.54% [at 11.4 µM] (inactive)
NCCc1ccc(S(=O)(=O)F)cc1	39.8 µM (active)	–
COc1cccc(-c2nc(CS(=O)CC(=O)N3CCC4(CC3)OCCO4)c(C)o2)c1 (configuration not stated)	–	0.248% (inactive)
CC(C)n1cnc2c(C(=O)N[C@H]3CN4CCC3CC4)cc(Cl)cc21	–	3.65% (inactive)
C[C@H]1CC[C@@]2(NC1)O[C@@H]1C[C@H]3[C@@H]4CC=C5C[C@@H](O)CC[C@]5(C)[C@@H]4CC[C@]3(C)[C@@H]1[C@@H]2C	–	2.22% [at 25.6 µM] (inactive)
CN1Cc2c(ccc3c2OCO3)[C@@H]2[C@@H](O)Cc3cc4c(cc3[C@@H]21)OCO4	0.2 µM (active)	–
CC[C@@H](CO)NC(=O)[C@H]1C=C2c3cccc4c3c(cn4C)C[C@H]2N(C)C1	12.6 µM (active)	–
CC(=O)O[C@H]1CC[C@@]2(C)C(=CC[C@@H]3[C@H]2CC[C@]2(C)C(=O)CC[C@H]32)C1	–	-6.32% [at 25.6 µM] (inactive)
N#C/C(=C\c1ccc(O)c(O)c1)C(N)=S	–	-10.4% (inactive)
CN(N=O)C(=O)N[C@H]1[C@@H](O)[C@H](O)[C@H](CO)O[C@@H]1O	–	-1.92% [at 25.6 µM] (inactive)
CN(C)Cc1c[nH]c2ccccc12	0.158 µM (active)	–
COc1cc2c(cc1OC)[C@@H]1C(=O)c3ccc4c(c3O[C@@H]1CO2)C=CC(C)(C)O4	0.0631 µM (active)	–
O=[N+]([O-])c1ccc(N2CCNCC2)cc1NC1CC1	–	-26.8% (inactive)
O=S(=O)(O)/C(=C\c1ccccc1)c1ccccc1 (tested in a mixture with another compound)	–	-7.27% [at 11.4 µM] (inactive)
O=C(O)C(C(=O)O)P(=S)(S)c1ccccc1 (configuration not stated)	–	8.23% [at 11.4 µM] (inactive)
O=c1cc(-c2ccc(O)cc2)oc2cc(O)cc(O)c12	–	5.24% (inactive)
CCCN(CCC)CCc1c[nH]c2ccc(C(N)=O)cc12	39.8 µM (active)	–
Cc1nc2ccccc2cc1C[N+]12CN3CN(CN(C3)C1)C2	–	-2.3% [at 11.4 µM] (inactive)
CNCCc1ccc(O)c(O)c1	–	-2.02% (inactive)
CNC[C@H](O)c1ccc(O)c(OC)c1	–	-1.02% [at 25.6 µM] (inactive)
C[C@@H](N)Cn1ccc2cc(F)c(Cl)cc21	–	-5.27% (inactive)
Cc1ccccc1-c1cncnc1NCCc1cnc[nH]1	12.6 µM (active)	–
Oc1ccc2c3c1O[C@H]1c4c(c5ccccc5n4Cc4ccccc4)C[C@]4(O)[C@H](C2)N(CC2CC2)CC[C@@]314	–	-5.11% (inactive)

Compound	AC50	activity, negative = inhibition
COc1ccc(C2SCC(=O)Nc3c2c(C)nn3C2CCOC(C)(C)C2)cc1 (configuration not stated)	inactive	–
CCNC(=S)NC1CC2CCCC(C1)N2Cc1ccco1 (configuration not stated)	2 µM (active)	–
O=C(O)Cc1cccnc1C(=O)O	–	9% (inactive)
Brc1c(NC2=NCCN2)ccc2nccnc12	–	-11.4% (inactive)
O=C(c1cc(-c2ccccc2)nc2ccccc12)N1CCC2(CC1)OCCO2	–	-2.96% (inactive)
CC(C)CN1CC2(CCN(C(=O)c3ccncc3)CC2)C1	3.98 µM (active)	–
O=c1c2ccccc2c2ccccc2c(=O)n1-c1cc2c3ccccc3ccc2c2ccccc12	–	2.85% [at 11.4 µM] (inactive)
O=C(CCCN1CCC2(CC1)C(=O)NCN2c1ccccc1)c1ccc(F)cc1	2.51 µM (active) and 1 µM (active) and 1.58 µM (active)	–
[N-]=[N+]=CC(=O)CC[C@H](N)C(=O)O	–	-11.2% [at 11.4 µM] (inactive)
CCOC(=O)c1[nH]c(C)c(C(=O)N2CCC3(CC2)OCCO3)c1C	–	8.23% (inactive)
O=C(C[n+]1ccc2ccccc2c1)c1ccc2ccc3ccccc3c2c1	0.794 µM (active)	–
CC(C)CN1CC2(CCN(C(=O)Oc3ccccc3)CC2)C1	–	11.2% (inactive)
COc1ccc2c(c1)C13CCCC[C@@H]1C(C2)N(C)CC3 (some centres not stated)	3.98 µM (active)	–
C[C@H](Br)C(=O)c1ccc2cc(Br)c3ccccc3c2c1	–	8.29% [at 11.4 µM] (inactive)
C[C@@H]1O[C@H](O[C@H]2C[C@@H](O)[C@@]3(CO)[C@H]4[C@@H](O)C[C@]5(C)[C@@H](C6=CC(=O)OC6)CC[C@]5(O)[C@H]4CC[C@]3(O)C2)[C@@H](O)[C@H](O)[C@@H]1O	–	2.17% [at 25.6 µM] (inactive)
COc1ccc2c(c1)CCC1[C@@H]2CCC2(C)[C@@H](NCCCCCCN3C(=O)C=CC3=O)CC[C@@H]12 (some centres not stated)	10 µM (active)	–
CCOC(=O)c1cncn1[C@H](C)c1ccccc1	–	-4.57% (inactive)
CN1[C@@H]2CC[C@H]1CC(O)C2 (some centres not stated)	–	-4.03% [at 25.6 µM] (inactive)
O=C(Oc1ccccc1)N1CCC2(CC1)CN(Cc1ccncc1)C2	–	-16.1% (inactive)
c1cncc(CNCCN2CCNCC2)c1	–	-5.64% [at 11.4 µM] (inactive)
CC(=O)N1CCC2(CC1)CC(=O)c1cc(OCC(=O)N3CCN(C)CC3)ccc1O2	–	-11.1% (inactive)
O=C(Oc1ccccc1)N1CCC2(CCN(Cc3nccs3)CC2)CC1	–	3.3% (inactive)
O=C(O)[C@H]1[C@H](C(=O)O)[C@H]2CC[C@@H]1O2	–	2.98% (inactive)
CN1CC[C@@]2(CCCN(C(=O)Oc3ccccc3)C2)C1	–	-12.1% (inactive)
CCN(CC)c1ncnc2c1ncn2[C@@H]1O[C@@H](COP(=O)(O)OP(=O)(O)C(Br)(Br)P(=O)(O)O)[C@H](O)[C@H]1O	0.631 µM (active)	–
